Here are results for 112 compounds from PubChem BioAssay AID488969 (Vanderbilt High Throughput Screening Facility, 2010).

The structures appear in SMILES notation. Whole data set: some 110,000 compounds, median “z-score” near -0.1, cut for the highest 2% near 2. Many of the other results were omitted from the sample, so the highest values are more common in it than they were. Activity calls are given as the source filed them.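 How the source made its calls: active means z-score in the third read window above 3 or below -3; inactive means the rest.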

The assay deals with Metabotropic glutamate receptor 8 (Rattus norvegicus) (UniProt P70579). As to the kind of experiment: rat mGluR8 modulators via GIRK flux, primary screen, cell-based, thallium flux, HTS (AID 488969). To be noted: HEK293 rat mGluR8, GIRK (G protein-gated inwardly rectifying potassium channel) thallium flux, FluoZin2; at 10 µM; stronger effect = higher value; submaximal glutamate (EC20) added with thallium.
Sequence of Metabotropic glutamate receptor 8 (Rattus norvegicus) (P70579 whole entry, looked up): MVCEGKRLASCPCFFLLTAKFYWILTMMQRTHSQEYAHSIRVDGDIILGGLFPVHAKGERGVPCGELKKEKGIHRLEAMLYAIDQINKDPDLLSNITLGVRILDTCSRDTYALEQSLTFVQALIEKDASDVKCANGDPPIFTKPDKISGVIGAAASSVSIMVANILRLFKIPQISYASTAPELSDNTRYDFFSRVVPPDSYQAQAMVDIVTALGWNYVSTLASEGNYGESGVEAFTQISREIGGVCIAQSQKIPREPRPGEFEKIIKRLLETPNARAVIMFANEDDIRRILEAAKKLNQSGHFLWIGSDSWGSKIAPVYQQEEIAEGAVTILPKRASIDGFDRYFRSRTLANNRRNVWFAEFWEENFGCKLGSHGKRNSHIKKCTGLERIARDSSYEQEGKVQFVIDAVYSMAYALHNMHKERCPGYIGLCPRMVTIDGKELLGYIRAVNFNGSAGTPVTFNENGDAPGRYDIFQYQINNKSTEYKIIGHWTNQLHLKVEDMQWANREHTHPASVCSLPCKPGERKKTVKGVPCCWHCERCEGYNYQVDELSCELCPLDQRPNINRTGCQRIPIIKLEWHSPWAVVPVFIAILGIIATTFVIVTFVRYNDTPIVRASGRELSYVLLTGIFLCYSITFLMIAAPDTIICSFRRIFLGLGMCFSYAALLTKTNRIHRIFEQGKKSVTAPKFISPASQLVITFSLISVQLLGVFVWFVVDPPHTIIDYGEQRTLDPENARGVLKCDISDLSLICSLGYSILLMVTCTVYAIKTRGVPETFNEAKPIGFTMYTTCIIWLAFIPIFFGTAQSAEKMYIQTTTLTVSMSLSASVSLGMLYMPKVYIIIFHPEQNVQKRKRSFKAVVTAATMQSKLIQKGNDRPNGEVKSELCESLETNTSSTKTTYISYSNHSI
`CN(C)c1ccc(C2NCC(CCl)O2)cc1` (configuration not stated): the z-score came out at -0.159.

Turning to `Cc1ccc(C)c(-n2ccnc2SCC(=O)O)c1`, the z-score is -0.0351. For the compound `CC(CC(=O)Nc1ccncc1)c1ccccc1` (configuration not stated), the z-score is 0.044. The figure for `Cc1ccc(CCSc2ccc(C(C)C)cc2)cn1` is -0.399; for `Cc1ccc(C(=O)C2C(c3cccs3)NC(=O)NC2(O)C(F)(F)F)cc1` (configuration not stated) it is 2.58; for `CN(C)S(=O)(=O)N(CC(=O)Nc1cccc(F)c1)c1ccccc1` it is 0.587. Regarding `Cc1cccc(N=C2NC(=O)/C(=C\c3cccs3)S2)c1`, the z-score is 0.692. The compound `COc1ccc(C(C(=O)OCCN(C)C)c2ccccc2)cc1` (configuration not stated) registered a z-score of 0.325. The figure for `CC1CCN(CCCNC(=O)c2ccc(CSCc3cccc(Cl)c3)o2)CC1` is 0.509; for `CON(c1nc(N(C)C)nc(N(C)C)n1)S(=O)(=O)c1ccccc1Cl` it is -0.678. The figure for `CSc1cc(C)n(-c2ccccc2)c(=S)c1C(C)=O` is -0.0675; for `C=CCNC(=S)Nc1nc2c(cc1C(=O)OCC)CCCC2` it is 7.76 (active). The figure for `CCCCn1c(/N=C/c2ccc3c(c2)OCO3)nc2ccccc21` is -0.738; for `O=C(CSc1nnc(-c2ccco2)n1-c1ccccc1)N1CCc2ccccc21` it is 0.00192; for `O=C(C1CC(c2ccc(F)cc2)=NO1)N1CCCCC1` (configuration not stated) it is -0.0299. Turning to `O=C(O)C1CC(=O)N(Cc2cccs2)C1` (configuration not stated), the z-score came to 0.254. Compound `CN1CCN(C(=O)c2ccc(CS(=O)(=O)c3c(Cl)cccc3Cl)o2)CC1` yielded a z-score of 0.504. The figure for `O=C(CNc1ccc(C(F)(F)F)cc1[N+](=O)[O-])OCC(=O)c1ccccc1` is -0.875; for `O=C(Nc1ccc(Cl)cc1)C1CCCN(S(=O)(=O)c2cnc[nH]2)C1` (configuration not stated) it is 0.605. The result for `CCc1ccc2c(c1)C1(NN=C(c3ccccc3)S1)C(=O)N2` (configuration not stated) reads 0.104; that for `CCOC(=O)c1cc(-c2ccc(OC(F)F)cc2)nc2nc(SC)[nH]c(=O)c12`, -0.208; that for `NC(=O)C1CNc2ccccc2O1` (configuration not stated), 2.79. The result for `CN(C)CC/C=C1/c2ccccc2Sc2c(O)cc(Cl)cc21` reads 1.62; that for `COc1ccc(-c2oc3ncn(CCN4CCOCC4)c(=N)c3c2-c2ccc(OC)cc2)cc1`, 2.6; that for `Nc1nc2n(n1)C(c1cccs1)CC(c1ccc(F)cc1)N2` (configuration not stated), 6.13 (active).

Turning to `N#Cc1nc(COc2ccccc2)oc1N1CCN(c2cccc(Cl)c2)CC1`, the z-score was 3.31 (active). For `CCc1ccccc1NC(=O)CSc1ncn[nH]1`, the z-score was -0.0941. The result for `O=C(O)CCC(=O)NNC(=O)c1cccc(Br)c1` reads -0.13; that for `CCOC(=O)C(CC)Sc1nnc2cc(C)c3ccccc3n12` (configuration not stated), 7.83 (active); that for `CN=C1c2cc3cc(OC)ccc3n2CCN1C`, 0.371. In turn, `COc1cc2c(C(=O)N3CCN(C4CCCCC4)CC3)cn(CC(C)C)c(=O)c2cc1OC` gave a z-score of 2.68. The result for `O=C(CCCCCn1c(=S)[nH]c2ccc(Br)cc2c1=O)NCC1CCCO1` (configuration not stated) reads 1.92. The figure for `COc1ccc(/C=C/C(=O)NC(C)C)cc1Br` is -0.339; for `COc1ccccc1C(=O)N/C(=C\c1ccc2c(c1)OCO2)C(=O)NCCc1nc2ccccc2[nH]1` it is -1.09; for `O=C1CC(c2ccco2)Sc2nc3ccccc3n21` (configuration not stated) it is 3.22 (active). Turning to `Cc1cccc(NC(=O)c2cc(NC(=O)c3ccco3)ccc2Cl)n1`, the z-score is -0.288. The result for `Cc1ccc2nc(NC(=O)c3ccc4ncsc4c3)sc2c1` reads 0.195; that for `COc1ccc(S(=O)(=O)N(Cc2ccccc2)Cc2nc3ccccc3c(=O)[nH]2)cc1`, -0.148; that for `Cc1ccccc1CSCC(=O)Nc1c(C)n(C)n(-c2ccccc2)c1=O`, -0.0609. As for `CCN(CC)C(=O)C(=O)N/N=C/c1ccc(Br)cc1`, the z-score came out at 0.0116. The result for `O=C(c1cccc(Br)c1)c1cn(-c2ccccc2)nc1C(=O)c1ccccc1` reads -0.106; that for `Cc1csc(SCC(=O)Nc2ncc(Cl)c(C)c2Cl)n1`, 0.185. The result for `CCCCCCOC(=O)C(C#N)c1nc2ccccc2nc1N1CCN(C)CC1` (configuration not stated) reads 2.73. The figure for `CCCn1cc(NC(=O)c2cc(-c3ccccc3)on2)cn1` is 13 (active).

`O=C(NNC(=O)c1cccnc1SCc1cccc([N+](=O)[O-])c1)c1ccc(F)cc1` had a z-score of 0.33.

The compound `Cc1nn(C)c(C)c1S(=O)(=O)N(CC(=O)NC1CCCCCC1)c1ccc(C(C)C)cc1` showed a z-score of -0.146. The result for `N#C/C(=C(/O)C(Cl)c1ccccc1)c1nc2ccccc2s1` (configuration not stated) reads -0.476; that for `S=c1[nH]nc(-c2ccc3ccccc3n2)n1-c1cc(Cl)cc(Cl)c1`, 2.18; that for `O=C(CCC(=O)OCC(=O)c1ccc(-c2ccccc2)cc1)Nc1cccc2cccnc12`, -0.0975. The figure for `COc1cc(Cl)c(C)cc1NC(=O)CSC` is 0.0277; for `CCC(=O)N1c2ccc(C)cc2C2=NNC(=S)NC21O` (configuration not stated) it is 3.09 (active). The figure for `COc1ccccc1-c1c(C#N)c(SCC(=O)N2CCCC2)nc(C)c1C(N)=O` is 0.169; for `CC1=C(C(=O)Nc2cc(C)ccc2C)C(c2cccs2)NC(=S)N1` (configuration not stated) it is -0.0019. As to `CCN(CC)CCNC(=O)c1ccc(Cl)c(S(=O)(=O)Nc2ccccc2OC)c1`, the z-score worked out at 0.323. The figure for `Fc1ccccc1N1CCN(C(c2cccs2)c2nnnn2CCc2ccccc2)CC1` (configuration not stated) is 0.131; for `Cc1cc(C)c(NC(=O)c2ccccc2N(C)S(C)(=O)=O)c(C)c1` it is 0.0701; for `S=c1[nH]nc(-c2ccco2)n1/N=C/c1ccccc1Cl` it is 1.07. The figure for `Cc1ccc(S(=O)(=O)N(C)C)cc1NC(=O)COC(=O)CCC(=O)c1ccc(F)cc1` is -0.39. The result for `S=c1[nH]nc(-c2ccc3ccccc3n2)n1-c1ccc2ncccc2c1` reads -0.148; that for `Cc1cc([N+](=O)[O-])cc(C)c1OCC(=O)N/N=C/c1ccc(OC(=O)c2ccccc2)cc1`, -0.0495; that for `Fc1ccc(CN2C3=NCCCN3c3ccccc32)cc1`, -0.37. The compound `Cc1c(NC(=O)C(C)OC(=O)c2sc3ccccc3c2Cl)c(=O)n(-c2ccccc2)n1C` (configuration not stated) registered a z-score of -0.273. The figure for `CC(C)C(NC(=O)c1ccccc1NC(=O)c1ccco1)C(=O)O` (configuration not stated) is -0.744; for `CCOC(=O)C1=NNC(C(=O)c2ccc(C)cc2)C1c1ccc(C)cc1` (configuration not stated) it is -0.512. The result for `N#CC1(Cc2ccc([N+](=O)[O-])cc2)c2ccccc2C=CN1C(=O)c1ccccc1` (configuration not stated) reads 2.08. The figure for `CC(=O)c1ccc(N2CCN(C(=S)Nc3cccc(Cl)c3)CC2)cc1` is -0.152; for `CCC(NC(=O)NC1=NCCS1)(C(F)(F)F)C(F)(F)F` it is 0.399; for `O=C(NC(=S)NCCN1CCOCC1)c1ccc(F)cc1` it is -0.084. The compound `CC(C)COP(=O)(c1ccc(N(C)C)cc1)C(Nc1ccccc1)c1ccccc1` (configuration not stated) yielded a z-score of -0.803. The result for `CC1=CC(C)(C)Nc2ccc(OC(=O)CN3C(=O)C4CCCCC4C3=O)cc21` (configuration not stated) reads 1.08. The result for `COc1cc(/C=N/NC(=O)C(=O)Nc2ccccn2)ccc1O` reads -0.198. The result for `S=C(Nc1ccc(Cl)cc1Cl)Nc1ccccc1Oc1ccccc1` reads 4.54 (active).

For the compound `CCC1(C)Cc2c(sc3c2c(=O)n(C)c2nnc(SCc4ccc5c(c4)OCO5)n32)CO1` (configuration not stated), the z-score is 3.12 (active). The result for `COc1cc(OC)nc(NC(=O)CSc2nc3ccccc3o2)n1` reads -0.294; that for `CCOc1cc2[nH]c(=S)n(C(C)C)c(=O)c2cc1OCC`, 9.84 (active).

Take `CC(/C=N/NC(=O)c1ccncc1)=C\c1ccccc1`: the z-score is 0.474. The result for `CCOc1ncccc1C(=O)OCC(=O)N1CC(=O)Nc2ccccc21` reads 2.36. The figure for `CC1CCCC(n2c(=S)[nH]c3ccccc3c2=O)C1C` (configuration not stated) is 9.07 (active); for `COc1cccc(CNCCc2c[nH]c3ccccc23)c1OCc1ccc(F)cc1` it is 2.04. The result for `Cc1cc(NC(=O)c2ccc(COc3ccc(Cl)c(C)c3)o2)no1` reads -0.225; that for `CCN(c1ccccc1)S(=O)(=O)c1cc(C(=O)Nc2cccc(Cl)c2)ccc1F`, -0.0119; that for `O=C(Nc1ccc2ccccc2c1)C(c1ccccc1)C1CCCC1` (configuration not stated), 0.0599. In turn, `CCn1c(-c2csc3c2CCC(C)C3)n[nH]c1=S` (configuration not stated) gave a z-score of 1.49. The figure for `COC(=O)c1cc(C#N)c(N(C)Cc2ccccc2)nc1C` is -0.154; for `Cc1nc(/N=C(\N)NC(=O)N2c3ccccc3Sc3ccccc32)nc2ccccc12` it is -0.0514; for `CCn1nnc(-c2ccccc2NC(=O)c2cc(OC)cc(OC)c2)n1` it is -0.139. Turning to `CC1(C)NC(=O)N(CC(O)CN2CCCCC2)C1=O` (configuration not stated), the z-score was 0.323. The result for `Cc1ccccc1NC(=S)NNc1ncc(C(F)(F)F)cc1Cl` reads 0.522; that for `CN(C)c1ccc(NC(=O)c2ccc([N+](=O)[O-])cc2Cl)cc1`, -0.282; that for `O=P(c1ccccc1)(c1ccccc1)N(c1ccccc1)c1ccccc1`, -0.752. The result for `COCCCn1ccc(O)c(Cc2ccc(F)cc2)c1=O` reads -0.0433; that for `Cc1ccc(Cl)cc1N1CCN(C(=O)CSc2nnc3n2C(C)(C)Cc2ccccc2-3)CC1`, 1.18; that for `Cc1nc(C)c(C(=O)Nc2ccc(Oc3ccccc3)cc2)o1`, 6.45 (active). `CCc1ccccc1NC(=O)C(C#N)Cc1cccnc1` (configuration not stated) showed a z-score of 0.345.

In turn, `C/C(N)=C(/C#N)C(=O)CSc1nc2cc(Cl)ccc2c(=O)n1-c1ccc(C)cc1` had a z-score of 2.69. In turn, `Cc1ccc(C(=O)Nc2ccc(S(=O)(=O)NCc3ccco3)cc2)cc1` came in with a z-score of 0.0377. With `Cc1nnc(SCc2ccc(F)cc2Cl)s1`, the z-score is -0.295.

Compound `COc1cccc(CC(NC(C)=O)C(=O)NC2CCN(c3c4c(nc5ncnn35)CCC4)CC2)c1` (configuration not stated) had a z-score of 0.172. `COC(=O)NC(=S)Nc1ccc(Oc2ccc(Cl)cc2)c(Cl)c1` displayed a z-score of 1.29. The figure for `O=C(Cc1ccccc1)N1CCN(C(=O)c2ccco2)CC1` is -0.0691; for `O=C(NC(=S)Nc1ccccn1)c1cncc(Br)c1` it is 0.829; for `COc1ccc(CS(=O)(=O)/C(Cl)=C(/Cl)C(=O)Nc2ccc(OC)nc2)cc1` it is -0.34. The result for `CCn1c(SCc2ccc(Cl)cc2)nnc1-c1ccccc1` reads 3.4 (active); that for `CCC(=O)Nc1ccc(S(=O)(=O)N2CCCCC2)cc1OC`, 0.0489; that for `C#CCn1c(S(=O)(=O)Cc2ccc(C)cc2)nc(-c2ccccc2)c1-c1ccccc1`, -0.259.

In the case of `CCC(=O)Nc1nc2ccc(S(C)(=O)=O)cc2s1`, the z-score was 0.244. In turn, `COc1ccc([N+](=O)[O-])cc1NC(=O)C(C)Sc1ccc(C)cc1` (configuration not stated) yielded a z-score of -0.545.

Compound `COCCCNC(=O)C1CCCCN1S(=O)(=O)c1ccc(F)cc1` (configuration not stated) returned a z-score of 0.633. The figure for `CCOc1ccc(C(=O)NC(Cc2ccccc2)C(=O)OC)cc1` (configuration not stated) is -0.262. `Cc1cc(=O)oc(C)c1C(=O)OCC(=O)c1ccc2ccccc2c1` displayed a z-score of -0.249. Turning to `CCc1ccc(/C=C/C(=O)c2ccc(S(=O)(=O)N(C)C)cc2)cc1`, the z-score is -0.379. The figure for `COCCOC(=O)C1=C(C)NC2=C(C(=O)CC(C)(C)C2)C1c1ccc2c(c1)OCO2` (configuration not stated) is -0.115.
